An excerpt weighted towards active compounds, which were near 6% of everything screened.
Sfp PPTase inh = Sfp phosphopantetheinyl transferase inhibition; hit rate 3.5% among 310,000; Biochemical Sfp PPTase activity, qHTS; Q9F4F7; Potency, µM, for the others: largest response in the series, negative = inhibition, most hits filed as inhibitors;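 further: the enzyme is Sfp with the accession as filed and its product quenches rhodamine fluorescence; 0% = enzyme reaction without inhibitor and -100% = no enzyme wells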
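Reaction rates are the 30-min fluorescence difference (ex 525, em 598 nm) in wells containing 15 nM Sfp, 5 uM rhodamine-CoA and 12.5 uM BHQ-2-YbbR at pH 7.6 with 10 mM MgCl2.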
VDR inh = blocks the human vitamin D receptor; P11473; Potency, µM, inactives show max response, negative = inhibition, hits mostly inhibitors; VDR-SRC2-3 peptide fluorescence polarization, 2 h; hit rate 0.93% among 400,000
Target sequence (P11473 whole entry, looked up): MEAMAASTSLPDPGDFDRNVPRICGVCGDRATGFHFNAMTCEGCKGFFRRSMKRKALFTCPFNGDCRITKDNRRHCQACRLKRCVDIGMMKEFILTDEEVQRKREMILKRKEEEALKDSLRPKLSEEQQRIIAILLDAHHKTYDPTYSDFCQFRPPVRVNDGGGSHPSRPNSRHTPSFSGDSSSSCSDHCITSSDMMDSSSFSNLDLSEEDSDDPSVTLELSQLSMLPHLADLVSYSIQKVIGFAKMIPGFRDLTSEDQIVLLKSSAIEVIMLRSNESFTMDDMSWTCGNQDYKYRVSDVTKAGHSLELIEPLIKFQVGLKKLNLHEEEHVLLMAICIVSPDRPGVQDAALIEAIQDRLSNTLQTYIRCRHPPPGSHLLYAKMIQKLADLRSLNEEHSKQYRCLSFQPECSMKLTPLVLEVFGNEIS
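Fluorescence polarization assay measuring small-molecule disruption of VDR binding to the coregulator peptide SRC2-3. Compounds were pin-transferred (23 nl) into the reagent mix and incubated 2 h at room temperature before reading.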
Tau fluor cs = counter-screen for tau fibril formation inhibitors; hit rate 0.93% among 280,000; Potency, µM (doses to about 57.7 µM), inactives show at the highest dose activity change, negative = decrease; AID 1463; tau K18 P301L Alexa594 fluorescence, heparin fibrillization; further: nearly all actives have a fitted effect of over 55% in size
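Human tau K18 P301L (15 uM unlabeled, 0.24 uM Alexa 594-labeled) in 100 mM sodium acetate pH 7 with 20 uM heparin, 6 hr at 37 C. ThT 30 uM added, 1 hr ambient; Alexa 594 FP and total fluorescence read at 555/632 nm.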
Tau fibril ThT = tau fibrillization inhibition (ThT binding); recombinant tau K18 P301L (four-repeat tau fragment), heparin-induced fibrillization, ThT fluorescence; AID 1460; Potency, µM (series often up to 57.4 µM), for inactives: top-dose activity, negative = inhibition, hits mostly inhibitors; hit rate 2.1% among 270,000; further: nearly all actives have a fitted effect of over 55% in size
Target sequence (P10636 561-689 P618L limits assumed): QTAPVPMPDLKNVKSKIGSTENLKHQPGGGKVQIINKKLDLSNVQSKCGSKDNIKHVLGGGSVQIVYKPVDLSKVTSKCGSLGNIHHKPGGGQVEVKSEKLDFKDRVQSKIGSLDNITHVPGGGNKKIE
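Aggregation was driven by heparin (20 uM final) acting on recombinant tau […] bearing P301L in 100 mM sodium acetate pH 7; fibrils were detected with Thioflavin T.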
PLK1 PBD block = blocks phosphopeptide binding to human PLK1 polo-box domain | Potency, µM, for the others: max response, negative = inhibition, most hits filed as inhibitors | P53350 | AID 720504 | Plk1 PBD binding of FITC phosphopeptide, fluorescence polarization | hit rate 2.8% among 360,000; further: series mostly up to about 57 µM; nearly all actives have a fitted effect of over 65% in size
Tau FP inhib = inhibitors of human tau fibril formation | AID 1468 | K18 P301L tau heparin fibrillization, Alexa594 FP, 6 h | Potency, µM (titrated, usually from 57.7 µM), without a hit: top-dose activity, negative = inhibition, actives largely listed as inhibitors | hit rate 0.39% among 280,000 | P10636; further: nearly all actives have a fitted effect of over 55% in size
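FP of Alexa 594-tau after heparin (20 uM) induction. Substrate: human K18 P301L, 15 uM unlabeled, 0.24 uM labeled. Buffer 100 mM sodium acetate pH 7. 6 hr, 37 C.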
* hit, by the source's call; ? = inconclusive; nt = no result shown; [ ] = another dose, or the depositor's remark. The call rests on the fitted dose curve; in most records, active means well fitted curve in the direction sought with a large enough effect; inconclusive means small, poorly fitted or top-dose-only effect, or another doubt; inactive means no such curve, though single readings can be large; an effect the other way counts as inactive or inconclusive. Unless noted, on the % scale 0 is the no-effect control and ±100 the full control effect; potency means the concentration at half of the fitted maximal effect.

SMILES	Sfp PPTase inh	VDR inh	Tau fluor cs	Tau fibril ThT	PLK1 PBD block	Tau FP inhib
CCc1ccccc1NC(=O)c1nnn(-c2ccc(F)cc2)c1C	nt	-3.6%	-25.0%	-14.0%	nt	-6.1%
CC(C)OC(=O)[C@@H]1CC[C@H](C)[C@@H](CCC[C@@H]2C[C@@H](O)C[C@H](CC#N)O2)O1	16.1%	3.2%	-5.7%	-3.6%	nt	?
COc1ccc(CNC(=O)CCc2nc(-c3ccc(C)cc3)no2)c(OC)c1	nt	9.2%	-18.6%	-8.7%	nt	5.2%
COc1ccc(NC(=O)c2nc(S(=O)(=O)Cc3cccc(C)c3)ncc2Cl)c(OC)c1	3.8%	-23.3%	nt	nt	-9.2%	nt
CC1CCN(C2=C(NS(=O)(=O)c3ccc(Cl)cc3)C(=O)c3ccccc3C2=O)CC1	-1.6%	-9.2%	?	?	-10.3%	-6.8%
Cc1ccc(S(=O)(=O)c2nnn3c2nc(NC2CCCCC2)c2sccc23)cc1C	nt	-7.1%	?	-9.7%	nt	?
O=C(Nc1cc(F)ccc1F)C1CCN(C(=O)c2cnn(-c3ccccc3)c2-n2cccc2)CC1	nt	7.9%	-9.1%	-7.7%	nt	2.1%
CCOC(=O)C1=C(C)n2c(s/c(=C/c3cccc([N+](=O)[O-])c3)c2=O)=NC1c1ccc(O)c(OC)c1 (stereo not drawn)	-8.5%	?	?	14.1µM*	-5.7%	-6.0%
CN(C)c1ccc(N=Nc2cccc3ccoc23)cc1	44.7µM*	-14.2%	15.8µM*[quencher]	1.41µM*	1.3%	11.4%
CCN(CC)S(=O)(=O)c1ccc(/C=C/C(=O)Nc2cccc(F)c2)cc1	11.3%	0.4%	?	?	5.1%	35.5µM*
O=C(O)c1ccc(-n2cc(-c3cc4ccccc4oc3=O)[nH]c2=S)cc1	3.16µM*	-14.1%	-13.3%	?	?	-4.2%
Cc1ccc(C(C)(C)C)c(OCCCn2ccnc2)c1	-14.0%	-11.1%	10.9%	6.5%	-0.1%	7.1%
CCn1c(SCc2ccc(Cl)cc2)nnc1-c1ccccc1	4.8%	-18.9%	-2.2%	-6.7%	26.7µM*	-3.2%
C=CCC(Nc1ccccc1)C12C=CC(O1)C(C(=O)OC)=C2C(=O)OC (stereo not drawn)	-0.2%	?	-29.8%	7.94µM*	?	-1.3%
Cc1ccccc1N=C1NN=C(c2ccccc2F)CS1	16.4%	1.4%	-29.7%	28.2µM*	-18.4%	?
Cc1nn(C2CCS(=O)(=O)C2)c(C)c1C=O (stereo not drawn)	-6.9%	?	0.8%	2.0%	3.36µM*	2.6%
CCCC[C@]12Cc3ccccc3C(O1)c1c(c3ccccc3oc1=O)O2	17.3%	nt	nt	nt	nt	nt
COc1ccc(NC(=O)c2ccc3c(c2)NC(=O)CS3)cc1S(=O)(=O)Nc1ccc(Br)cc1	17.8µM*	-25.9%	?	0.8%	?	28.2µM*
CC(=O)Nc1ccc(-c2cc(-c3ccc(NC(C)=O)cc3)nc(-c3ccccc3)n2)cc1	3.0%	15.8%	-7.8%	14.9%	-3.9%	14.1µM*
O=c1cccccc1NCc1ccccc1	22.4µM*	10.4%	-8.2%	-14.4%	-9.1%	2.4%
Cc1ncc(CO)c(/C=N/NC(=S)Nc2cccc(Cl)c2)c1O	50.1µM*	79.4µM*	?	?	21.2µM*	8.0%
CCOC(=O)c1sc(=S)n(C)c1N	-22.8%	8.6%	-14.0%	-11.3%	-1.8%	-5.5%
CC(CNC(=O)CN1C(=O)COc2ccc(S(=O)(=O)N3CCCCCC3)cc21)c1ccccc1 (stereo not drawn)	nt	-1.9%	-20.0%	-6.4%	nt	8.8%
O=c1c(-c2cccs2)nc2cnc(N3CCNCC3)nc2n1CCc1ccccc1	?	124.0%	nt	nt	nt	nt
O=C(c1csnn1)N1CCC2(CC1)CCN(c1ccncc1)CC2	-1.3%	7.3%	nt	nt	nt	nt
SMILES	Sfp PPTase inh	VDR inh	Tau fluor cs	Tau fibril ThT	PLK1 PBD block	Tau FP inhib
Cc1cc(C)c(NC(=O)COC(=O)c2cccc3c2C(=O)c2ccccc2C3=O)c(C)c1	11.3%	-0.2%	?	?	5.4%	5.8%
O=C1CCCC2=C1C(c1cn(-c3ccccc3)nc1-c1cccs1)c1c([nH]c(=O)[nH]c1=O)N2 (stereo not drawn)	-3.3%	2.3%	?	?	23.8µM*	9.9%
C/C(=N\N=C1\NC(=O)C(Cc2ccccc2)S1)c1ccccc1 (stereo not drawn)	6.1%	6.7%	-27.4%	?	29.9µM*	8.6%
O=C(c1cccc(S(=O)(=O)Nc2ccc(F)cc2)c1)N1CCCC1	nt	-12.6%	nt	nt	-4.8%	nt
CN(C)c1ccc(C=C(C#N)C(=O)c2ccccc2)cc1Br	nt	nt	nt	nt	0.844µM*	nt
O=C(COC(=O)C1(c2ccc(F)cc2)CCCC1)NCc1ccco1	56.2µM*	0.1%	-15.2%	-10.6%	-13.4%	-9.6%
NC1=NC(c2cccc(Cl)c2)n2c(nc3ccccc32)N1 (stereo not drawn)	nt	-19.5%	-8.0%	6.3%	nt	-1.2%
O=C(Nc1nc(=O)c2ccccc2s1)c1ccc(F)cc1	56.2µM*	70.8µM*	-1.6%	-14.3%	-1.5%	-10.1%
CC1(C(=O)NS(=O)(=O)c2ccc(C#N)cc2)CCN1C(=O)Cc1ccccc1Cl (stereo not drawn)	nt	nt	nt	nt	4.8%	nt
COc1cc(OC)c2ccc(=O)oc2c1C(CCN1CCCC(C)C1)c1ccc(N(C)C)cc1 (stereo not drawn)	3.4%	-2.3%	-19.0%	-16.8%	-3.1%	2.7%
OC(c1cccc(Cl)c1)c1nc(/C=C/c2ccc(C(F)(F)F)cc2)cs1 (stereo not drawn)	nt	nt	nt	nt	-5.6%	nt
Cc1ccc(Nc2cc(-c3ccccc3)nc(C)n2)cc1	nt	1.0%	?	-5.7%	nt	3.0%
CCOc1ccc(C2NC(=O)C(C#N)=C(S)N2c2ccc(OC)cc2)cc1OC (stereo not drawn)	28.2µM*	?	-21.8%	?	?	?
CCCCNC(=O)c1cnn2c(C)c(Cc3c(C)cc(C)cc3C)c(C)nc12	nt	-0.9%	-1.7%	?	nt	-7.4%
Nc1ccc2nc(N)sc2c1	nt	3.5%	nt	nt	1.9%	nt
CCCCC[C@]12Cc3ccccc3C(O1)C1=C(CC(C)(C)CC1=O)O2	8.2%	nt	nt	nt	nt	nt
O=C(CSc1nc2ccccc2[nH]1)Nc1nc(-c2cccc(Br)c2)cs1	7.3%	-15.4%	?	-11.2%	-11.0%	14.1µM*
Cc1cc(N2CCN(C)CC2)nc2ccc(NC(=O)Nc3ccccc3Cl)cc12	nt	-2.0%	14.1µM*[quencher]	14.1µM*	nt	?
COc1ccc(-c2nn(-c3ccccc3)cc2C(=O)Nc2ccc(C(=O)O)cc2)cc1OC	-1.2%	-22.2%	nt	nt	-3.6%	nt

Screening data as filed in PubChem.
